# Compound activity (PubChem)
# An excerpt weighted towards active compounds, which were near 7.3% of everything screened.
# AmpC inh detg: qHTS Inhibitors of AmpC Beta-Lactamase (assay with detergent). P00811. AmpC hydrolysis of nitrocefin, absorbance 480 nm, 0.01% Triton. Potency, µM (doses to about 114 µM), most hits filed as inhibitors. 370,000 tested, 0.041% active. AID 485294, 2010; also: nearly all actives have a fitted effect of over 25% in size
# Target sequence (P00811 whole entry, looked up): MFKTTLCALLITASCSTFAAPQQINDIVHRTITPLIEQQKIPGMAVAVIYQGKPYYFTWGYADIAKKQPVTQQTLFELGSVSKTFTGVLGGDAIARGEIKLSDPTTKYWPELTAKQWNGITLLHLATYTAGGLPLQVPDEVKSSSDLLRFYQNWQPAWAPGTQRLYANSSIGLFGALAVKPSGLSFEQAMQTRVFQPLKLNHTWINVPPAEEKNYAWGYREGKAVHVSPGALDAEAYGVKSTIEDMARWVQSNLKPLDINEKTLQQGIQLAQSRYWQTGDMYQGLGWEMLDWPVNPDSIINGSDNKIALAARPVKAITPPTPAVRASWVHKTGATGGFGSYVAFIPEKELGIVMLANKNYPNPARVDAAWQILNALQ
#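 AmpC (5.3 nM in the dispensed reagent) in 20 mM phosphate pH 7.0 with 0.01% (detergent screen) or 0.0001% Triton X-100 was preincubated with compounds for 15 min at room temperature. Nitrocefin was then added from an 800 uM solution, and hydrolysis was followed at 480 nm.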
# HCV inh: qHTS Assay for Inhibitors of Hepatitis C Virus (HCV); 340,000 tested, 3.4% active; Potency, µM (titrated, usually from 41.8 µM), usual class: inhibitors; Huh7.5.1 HCVcc-Cre infection, luciferase reporter, 44 h
#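 Reporter virus HCVcc-Cre (~0.5 moi) infects cells exposed to compound; seeding density 1,000 cells/well with 4 h settling beforehand. Luminescence, 15 sec read, taken 44 h post-infection following a 15 min RT substrate incubation.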
# AmpC no deterg: qHTS Inhibitors of AmpC Beta-Lactamase (assay without detergent); Potency, µM (series often up to 57.1 µM), actives largely listed as inhibitors; AID 485341, 2010; P00811; 330,000 tested, 0.52% active; AmpC nitrocefin hydrolysis, absorbance 480 nm, 0.0001% Triton; also: nearly all actives have a fitted effect of over 20% in size
#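 AmpC (5.3 nM in the dispensed reagent) in 20 mM phosphate pH 7.0 with 0.01% (detergent screen) or 0.0001% Triton X-100 was preincubated with compounds for 15 min at room temperature. Nitrocefin was then added from an 800 uM solution, and hydrolysis was followed at 480 nm.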
# HCMV inh: qHTS Assay for inhibitors of the human cytomegalovirus (HCMV); HFF cells, HCMV-luciferase reporter, 72 h; active compounds read low; activity change, negative = inhibition, % at 57.5 µM; 410,000 tested, 4.5% active; in the data active = activity change below about -60%; inconclusive = no clear call, values can overlap the other calls; inactive = above about -39%
#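 Two-dose cell screen: HFF monolayers treated with compounds and infected with luciferase-expressing HCMV at 1 PFU/cell, 72 h at 37C, then lysed for luciferase measurement.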
# FMDV antiviral: High Throughput Screening for Foot and Mouth Disease Virus Antivirals; AID 1159524, 2015; Potency, µM (series often up to 57.9 µM), usual class: inhibitors; 410,000 tested, 1.2% active; FMDV antiviral cell-based qHTS; calls by dose curve; tested in HEK293T cells; also: read-out not given here; nearly all actives have a fitted effect of over 45% in size
# A number is an active result; – = inactive; ? = inconclusive; · = no result given. Unless noted, calls follow the shape of the dose curve; as a rule, active = well fitted curve in the direction sought with a large enough effect; inconclusive = small, poorly fitted or top-dose-only effect, or another doubt; inactive = no such curve, though single readings can be large; an effect the other way counts as inactive or inconclusive.
SMILES,AmpC inh detg,HCV inh,AmpC no deterg,HCMV inh,FMDV antiviral
COc1cc2c(cc1OC)[C@@H]1C(=O)c3ccc4c(c3O[C@@H]1CO2)C[C@H](C(C)C)O4,–,0.32µM,–,-94,?
Cc1nn(-c2ccccn2)c2nc(-c3cccs3)cc(C(=O)NCc3ccco3)c12,–,35.5µM,–,–,–
O=C(NCCCCCCNC(=O)c1ccccc1O)c1ccccc1O,–,10µM,–,-79,?
COc1ccc(OC)c(/C=N/NC(=O)CCN2CCN(C(c3ccccc3)c3ccccc3)CC2)c1,–,10µM,–,–,–
C[C@@H]1CN([C@@H](C)CO)C(=O)CCCn2cc(nn2)CO[C@H]1CN(C)C(=O)Nc1ccccc1,·,·,·,–,·
COc1ccccc1NC(=O)C1CCN(S(=O)(=O)c2cccs2)CC1,–,–,–,?,–
CC1CCN(C(=O)C2CCN(c3ncnc4c3nc3n4CCCCC3)CC2)CC1,–,–,–,?,?
C=CCNC(=O)/C(C#N)=C/c1ccc(OS(=O)(=O)c2ccc(C)cc2)c(OC)c1,–,–,–,-99,20µM
Cc1cc(C(=O)CCl)c(C)n1-c1cccc(S(=O)(=O)N2CCOCC2)c1,–,?,–,–,25.1µM
CCc1cccc(CC)c1NC(=O)C1CN(S(=O)(=O)c2ccccc2)CCN1S(=O)(=O)c1ccccc1 (centres undefined),–,13µM,–,–,–
COc1ccc(CNC(=O)C2CCCN2c2nc(C)c3ccccc3n2)cc1 (centres undefined),·,·,·,·,–
COc1ccc(N(CC(=O)NCCSCc2ccccc2C)S(=O)(=O)c2ccccc2)cc1,–,?,–,?,–
Oc1ccc2ccccc2c1N=Nc1ccccc1F,–,?,–,–,–
Cn1nnc2c[n+](CC(=O)c3ccc(Cl)cc3)cc(Br)c21,–,?,–,-96.0,?
Cn1c(=O)[nH]c(=O)c2c1nc(SCC(=O)O)n2Cc1ccccc1,–,–,–,–,–
CCOc1ccc(OCC)c(NC(=O)CSc2nc3ccccc3c(=O)n2C)c1,?,?,–,-70,?
O=C(NNC(=O)c1cc2ccccc2cc1O)Nc1ccccc1F,–,–,17.8µM,–,–
CCC(C)(C)C1CCC(NC(=O)N2CCN(c3ccccc3O)CC2)CC1 (centres undefined),–,–,–,?,–
CC1CCN(S(=O)(=O)c2cc(C(=O)NCc3ccccc3)n(C)c2)CC1,–,·,·,-81,–
O=C(c1cccc(Cl)c1)n1nc(-c2cccnc2)nc1NCc1ccccc1,–,·,·,–,–
O=C(NCc1cccnc1)c1cc(C2CCCCN2C(=O)c2ccc3c(c2)CCO3)on1 (centres undefined),·,·,·,–,–
CC(C)N(CCCNC(=O)Cn1ncc2c([nH]c3ccccc32)c1=O)Cc1ccccc1,–,–,–,–,–
COc1ccc(CCNC(=O)c2ccc3c(Cl)c4c(nc3c2)CCCC4)cc1OC,–,·,·,?,?
CCOc1ccc(C2c3[nH]c4ccccc4c3CCN2C(=O)Cc2cccc(OCC)c2OCC)cc1 (centres undefined),–,·,·,–,–
CCCCC(=O)NC(c1ccc(Cl)cc1Cl)c1ccc2cccnc2c1O (centres undefined),–,?,–,-104,–
COc1ccc(NC(=O)Cc2ccc(Cl)cc2)cc1S(=O)(=O)N1CCCCC1,–,14.1µM,–,?,–
CCS(=O)(=O)N1CC(=O)N(c2ccc(Cl)cc2C)C(C)(C(=O)NC2CCCCCC2)C1 (centres undefined),–,·,·,–,–
